Values joined by “and” are separate entries in the source; they are usually repeats but may differ in a detail not shown here. Equal entries are not always repeated. In all, about 5,500 compounds went through this assay and about 2,000 (36%) were called active. Inconclusive results (about 18%) are left out. Rule as the data show it: active = normalized growth mostly below about 0.91 (no sharp cut-off); inconclusive = no clear call, values can overlap the other calls; inactive = mostly above about 0.92. Some of the results follow.
Experiment: chemical genetic growth profiling, strain panel (AID 1159580);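 also: tested at 20 µM; growth read once vehicle control cultures reached saturation at 30 °C; 1 = growth at the plate median or of vehicle wells; lower values mean less growth of the strain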
Conditions: S. cerevisiae deletion strains, growth OD

Measured: normalized growth

COc1cc(C(C)=O)cc(OC)c1O
inactive: locus YAL013W, strain DEP1, hits give low values 0.991 | locus YAL021C, strain ccr4, hits give low values 1.04 | locus YAL026C, strain drs2, hits give low values 1.03 | locus YAL030W, strain snc1, hits give low values 1.01 | locus YBL061C, strain skt5, hits give low values 1.03 | locus YBR009C, strain hhf1, hits give low values 1.04 | locus YBR021W, strain FUR4, hits give low values 1.01 | locus YBR023C, strain chs3, hits give low values 1.03 | locus YBR171W, strain sec66, hits give low values 1.03 | locus YBR229C, strain ROT2, hits give low values 0.998 | locus YBR231C, strain swc5, hits give low values 1.02 | locus YBR279W, strain paf1, hits give low values 1.02 | locus YCL011C, strain gbp2, hits give low values 1.03 | locus YCL016C, strain dcc1, hits give low values 1.02 | locus YCL029C, strain bik1, hits give low values 1 | locus YCL061C, strain MRC1, hits give low values 1.02 | locus YCL069W, strain vba3, hits give low values 1.01 | locus YCR088W, strain abp1, hits give low values 1.02 | locus YDL005C, strain med2, hits give low values 1.02 | locus YDL035C, strain GPR1, hits give low values 0.993 | locus YDL040C, strain nat1, hits give low values 1.01 | locus YDL074C, strain BRE1, hits give low values 1.04 | locus YDL101C, strain DUN1, hits give low values 1.01 | locus YDL134C, strain PPH21, hits give low values 0.991 | locus YDL185W, strain tfp1, hits give low values 1 | locus YDL192W, strain arf1, hits give low values 0.99 | locus YDR001C, strain nth1, hits give low values 1.01 | locus YDR069C, strain doa4, hits give low values 1.04 | locus YDR101C, strain arx1, hits give low values 1.01 | locus YDR137W, strain rgp1, hits give low values 1.08 | locus YDR150W, strain NUM1, hits give low values 0.978 | locus YDR159W, strain sac3, hits give low values 1.05 | locus YDR162C, strain NBP2, hits give low values 0.986 | locus YDR195W, strain ref2 1.05 | locus YDR297W, strain sur2, hits give low values 1.02 | locus YDR318W, strain mcm21, hits give low values 0.991 | locus YDR334W, strain swr1, hits give low values 1.02 | locus YDR335W, strain msn5, hits give low values 1.02 | locus YDR388W, hits give low values 0.994 | locus YDR392W, strain spt3, hits give low values 0.971 | locus YDR502C, strain sam2, hits give low values 1.01 | locus YEL003W, strain gim4, hits give low values 1.04 | locus YEL037C, strain rad23, hits give low values 1.02 | locus YEL061C, strain CIN8 (second series), hits give low values 1.03 | locus YEL061C, strain CIN8, hits give low values 0.999 | locus YER015W, strain faa2, hits give low values 1.02 | locus YER016W, strain bim1, hits give low values 1.01 | locus YER110C, hits give low values 1 | locus YER111C, strain swi4, hits give low values 1.03 | locus YER155C, strain BEM2 (second series), hits give low values 1.03 | locus YER155C, strain BEM2, hits give low values 0.994 | locus YER167W, strain BCK2, hits give low values 0.977 | locus YFR010W, strain ubp6, hits give low values 1.03 | locus YGL078C, strain dbp3, hits give low values 0.998 | locus YGL086W, strain mad1, hits give low values 1.02 | locus YGL167C, strain pmr1, hits give low values 1.03 | locus YGL173C, strain kem1, hits give low values 1.04 | locus YGL227W, strain vid30, hits give low values 1.03 | locus YGL240W, strain doc1, hits give low values 1.04 | locus YGL248W, strain PDE1, hits give low values 0.998 | locus YGL253W, strain hxk2, hits give low values 1.02 | locus YGR135W, strain pre9, hits give low values 0.994 | locus YGR252W, strain gcn5, hits give low values 1.02 | locus YHR013C, strain ard1, hits give low values 1.02 | locus YHR027C, strain rpn1, hits give low values 1.02 | locus YHR030C, strain SLT2, hits give low values 1 and 0.985 | locus YHR079C, strain IRE1 (second series), hits give low values 0.999 | locus YHR079C, strain IRE1, hits give low values 0.983 | locus YHR094C, strain hxt1, hits give low values 1 | locus YHR129C, strain ARP1, hits give low values 1.01 | locus YHR142W, strain chs7, hits give low values 1.03 | locus YHR200W, strain rpn10, hits give low values 0.993 | locus YIL066C, strain RNR3, hits give low values 0.983 | locus YIL073C, strain SPO22, hits give low values 0.998 | locus YIL125W, strain kgd1, hits give low values 0.997 | locus YIR030C, strain dcg1, hits give low values 1.01 | locus YJL092W, strain hpr5, hits give low values 1.02 | locus YJL095W, strain BCK1 (second series), hits give low values 1.01 | locus YJL095W, strain BCK1, hits give low values 1.05 and 0.999 | locus YJL115W, strain asf1, hits give low values 1.02 | locus YJL129C, strain trk1, hits give low values 1.05 | locus YJL134W, strain LCB3, hits give low values 0.993 | locus YJL154C, strain vps35, hits give low values 1.01 | locus YJL164C, strain tpk1, hits give low values 1 | locus YJL166W, strain qcr8, hits give low values 1.04 | locus YJL168C, strain set2, hits give low values 0.997 | locus YJL187C, strain SWE1 (second series), hits give low values 1.02 | locus YJL187C, strain SWE1, hits give low values 1.02 | locus YJR043C, strain POL32, hits give low values 0.981 | locus YJR066W, strain TOR1, hits give low values 0.963 | locus YKL009W, strain mrt4, hits give low values 1.05 | locus YKL068W, hits give low values 0.993 | locus YKL085W, strain MDH1 (second series), hits give low values 0.986 | locus YKL085W, strain MDH1, hits give low values 0.986 | locus YKL160W, strain elf1, hits give low values 1.03 | locus YKL190W, strain CNB1, hits give low values 1.01 | locus YKR001C, strain vps1, hits give low values 0.987 | locus YKR026C, strain gcn3, hits give low values 0.995 | locus YKR091W, strain srl3, hits give low values 1.02 | locus YLL001W, strain dnm1, hits give low values 1.01 | locus YLL026W, hits give low values 1.02 | locus YLL041C, strain sdh2, hits give low values 1.02 | locus YLR027C, strain aat2, hits give low values 1.01 | locus YLR039C, strain RIC1, hits give low values 1.02 | locus YLR058C, strain SHM2, hits give low values 0.998 | locus YLR102C, strain apc9, hits give low values 1 | locus YLR113W, strain HOG1, hits give low values 0.981 | locus YLR221C, strain rsa3, hits give low values 1.04 | locus YLR258W, strain gsy2, hits give low values 1.03 | locus YLR262C, strain YPT6 (second series), hits give low values 1.07 | locus YLR262C, strain YPT6, hits give low values 1.07 | locus YLR268W, strain sec22, hits give low values 1.05 | locus YLR320W, strain mms22, hits give low values 1.04 | locus YLR330W, strain CHS5, hits give low values 0.988 | locus YLR342W, strain FKS1 (second series), hits give low values 1 | locus YLR342W, strain FKS1, hits give low values 1.02 | locus YLR357W, strain rsc2, hits give low values 1.06 | locus YLR370C, strain arc18, hits give low values 1.02 | locus YLR371W, strain rom2, hits give low values 1.01 | locus YLR384C, strain iki3, hits give low values 1.01 | locus YLR418C, strain cdc73, hits give low values 0.967 | locus YML016C, strain PPZ1, hits give low values 1.01 | locus YML032C, strain rad52, hits give low values 0.957 | locus YML120C, strain ndi1, hits give low values 1.03 | locus YML124C, strain tub3, hits give low values 0.992 | locus YMR058W, strain fet3, hits give low values 1.02 | locus YMR078C, strain ctf18, hits give low values 1 | locus YMR125W, strain sto1, hits give low values 1.04 | locus YMR129W, hits give low values 1.03 | locus YMR205C, strain PFK2, hits give low values 1.08 | locus YMR223W, strain ubp8, hits give low values 0.999 | locus YMR231W, strain pep5, hits give low values 1.01 | locus YMR307W, strain GAS1, hits give low values 0.981 | locus YNL067W, strain RPL9B, hits give low values 1.03 | locus YNL071W, strain lat1, hits give low values 1.02 | locus YNL183C, strain NPR1, hits give low values 0.972 | locus YNL209W, strain ssb2, hits give low values 1.03 | locus YNL233W, strain BNI4, hits give low values 1.03 | locus YNL248C, strain rpa49, hits give low values 1.04 | locus YNL250W, strain rad50, hits give low values 0.988 | locus YNL271C, strain bni1, hits give low values 0.996 | locus YNL298W, strain CLA4, hits give low values 1.01 | locus YNL307C, strain MCK1, hits give low values 1 | locus YNL322C, strain KRE1 (second series), hits give low values 1.03 | locus YNL322C, strain KRE1, hits give low values 0.986 | locus YNR049C, strain mso1, hits give low values 1.02 | locus YNR052C, strain pop2, hits give low values 0.993 | locus YOL006C, strain TOP1, hits give low values 1.02 | locus YOL012C, strain htz1 0.701 | locus YOL147C, strain pex11, hits give low values 0.994 | locus YOR001W, strain rrp6, hits give low values 1.03 | locus YOR061W, strain CKA2, hits give low values 0.995 | locus YOR069W, strain VPS5, hits give low values 0.996 | locus YOR070C, strain gyp1, hits give low values 1.01 | locus YOR080W, strain dia2, hits give low values 1.04 | locus YOR083W, strain WHI5, hits give low values 1.03 | locus YOR106W, strain vam3, hits give low values 1.07 | locus YOR136W, strain idh2, hits give low values 1 | locus YOR144C, strain elg1, hits give low values 0.997 | locus YOR184W, strain ser1, hits give low values 0.994 | locus YOR231W, strain MKK1, hits give low values 0.979 | locus YOR265W, strain rbl2, hits give low values 1.02 | locus YOR270C, strain vph1, hits give low values 1.1 | locus YOR290C, strain snf2, hits give low values 0.995 | locus YOR316C, strain cot1, hits give low values 0.998 | locus YPL051W, strain arl3, hits give low values 1.02 | locus YPL055C, strain LGE1, hits give low values 1.01 | locus YPL078C, strain atp4, hits give low values 1.02 | locus YPL106C, strain sse1, hits give low values 1.06 | locus YPL240C, strain hsp82, hits give low values 1.04 | locus YPL256C, strain CLN2, hits give low values 0.976 | locus YPR119W, strain clb2, hits give low values 0.991 | locus YPR141C, strain kar3, hits give low values 0.989 | locus YPR163C, strain tif3, hits give low values 1 | locus YPR167C, strain met16, hits give low values 0.989 | strain wtn01, hits give low values 1.03
